Laboratory results reported in the supplement of paper PMC8371130.
Where a name gives a salt, the structure may show the parent alone.

Tested on: HL-1
Test: relative cell viability (CellTiter-Glo) vs DMSO control (% of DMSO control); higher = more viable cells
How it was run: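 HL-1 mouse atrial cardiomyocytes were seeded into 384-well plates at 1000 cells per well along with compounds at 40, 200, 1000 or 5000 nM in 0.01% DMSO. After one day, the cells were moved to a hypoxic workstation (1% O2) for 48 h and then reoxygenated for 24 h in a normal incubator, while others remained in normoxia for the same period. Cell viability was measured by CellTiter-Glo luminescence and normalised to vehicle-treated control cells.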

[1] = oxygen condition: hypoxia 48 h (1% O2) + reoxygenation 24 h, 40 nM
[2] = oxygen condition: hypoxia 48 h (1% O2) + reoxygenation 24 h, 200 nM
[3] = oxygen condition: hypoxia 48 h (1% O2) + reoxygenation 24 h, 1000 nM
[4] = oxygen condition: hypoxia 48 h (1% O2) + reoxygenation 24 h, 5000 nM
[5] = oxygen condition: normoxia 72 h, 40 nM
[6] = oxygen condition: normoxia 72 h, 200 nM
[7] = oxygen condition: normoxia 72 h, 1000 nM
[8] = oxygen condition: normoxia 72 h, 5000 nM

Row | SMILES | relative cell viability [1] | relative cell viability [2] | relative cell viability [3] | relative cell viability [4] | relative cell viability [5] | relative cell viability [6] | relative cell viability [7] | relative cell viability [8]
1 | COc1c2ccoc2cc2oc(=O)ccc12 [Bergapten] | 101 | 104 | 107 | 109 | 99.2 | 96.6 | 109 | 103
2 | CS(=O)(=O)c1ccc([C@@H](O)[C@@H](CO)NC(=O)C(Cl)Cl)cc1 [Thiamphenicol] | 104 | 104 | 109 | 104 | 101 | 96.9 | 95.9 | 86.5
3 | Cc1c(-c2ccc(O)cc2)n(Cc2ccc(OCCN3CCCCCC3)cc2)c2ccc(O)cc12 [Bazedoxifene HCl] | 107 | 99.8 | 101 | 84.1 | 98.6 | 97.9 | 105 | 45.6
4 | CC/C(=C(\c1ccccc1)c1ccc(OCCN(C)C)cc1)c1ccccc1 [Tamoxifen Citrate] | 103 | 99.9 | 98.6 | 108 | 95.9 | 107 | 105 | 103
5 | NCC(=O)CCC(=O)O [5-Aminolevulinic acid hydrochloride] | 101 | 104 | 105 | 110 | 99.8 | 102 | 100 | 113
6 | CNC(=O)c1ccc(N2C(=S)N(c3ccc(C#N)c(C(F)(F)F)c3)C(=O)C2(C)C)cc1F | 99.6 | 103 | 51.5 | 106 | 99.6 | 102 | 106 | 109
7 | OC1(c2ccc(Cl)c(C(F)(F)F)c2)CCN(CCCC(c2ccc(F)cc2)c2ccc(F)cc2)CC1 [Penfluridol] | 96.8 | 107 | 96.7 | 116 | 97.8 | 100 | 104 | 120
8 | COc1ccc(-c2nc3cc(C4=NNC(=O)CC4C)ccc3[nH]2)cc1 (centres undefined) [Pimobendan] | 107 | 108 | 99.1 | 109 | 109 | 102 | 114 | 111
9 | C[C@H](CCC(=O)O)[C@H]1CC[C@H]2[C@@H]3CC[C@@H]4C[C@H](O)CC[C@]4(C)[C@H]3CC[C@]12C [Lithocholic acid] | 108 | 108 | 108 | 113 | 102 | 113 | 105 | 108
10 | OC(CNCC(O)C1CCc2cc(F)ccc2O1)C1CCc2cc(F)ccc2O1 (centres undefined) [Nebivolol] | 106 | 109 | 106 | 112 | 103 | 107 | 112 | 115
11 | CCCCC(=O)N(Cc1ccc(-c2ccccc2-c2nnn[nH]2)cc1)[C@H](C(=O)O)C(C)C [Valsartan] | 104 | 97.5 | 80.6 | 51.6 | 98.1 | 95.6 | 93.8 | 45.1
12 | CN(C)c1nc(N(C)C)nc(N(C)C)n1 [Altretamine] | 102 | 109 | 115 | 109 | 115 | 103 | 108 | 122
13 | CN(N=O)C(=O)N[C@@H](C=O)[C@@H](O)[C@H](O)[C@H](O)CO [Streptozotocin] | 103 | 103 | 99.8 | 109 | 99.9 | 109 | 104 | 102
14 | CCCC(=O)OCOC(=O)C1=C(C)NC(C)=C(C(=O)OC)C1c1cccc(Cl)c1Cl (centres undefined) [Cleviprex] | 106 | 90.5 | 93.1 | 98 | 91.9 | 91.8 | 96.5 | 96.4
15 | Nc1nc(CC(=O)Nc2ccc(CCNC[C@H](O)c3ccccc3)cc2)cs1 [Mirabegron] | 112 | 110 | 111 | 112 | 103 | 104 | 113 | 129
16 | COC(=O)C1=C(C)NC(C)=C(C(=O)OC)C1c1ccccc1[N+](=O)[O-] [Nifedipine] | 96.4 | 77.6 | 85.4 | 63.7 | 105 | 80.7 | 75.6 | 59
17 | Nc1ncn([C@@H]2O[C@H](CO)[C@@H](O)[C@H]2O)c(=O)n1 [Azacitidine] | 105 | 101 | 102 | 83 | 98.6 | 103 | 90.1 | 84.5
18 | CC1=C(C(=O)OC(C)C)C(c2cccc([N+](=O)[O-])c2)C(C(=O)OC2CN(C(c3ccccc3)c3ccccc3)C2)=C(N)N1 (centres undefined) [Azelnidipine] | 104 | 110 | 106 | 112 | 109 | 110 | 112 | 119
19 | COc1ccc(CNc2nc(N3CCC[C@H]3CO)ncc2C(=O)NCc2ncccn2)cc1Cl [Avanafil] | 91.6 | 99.7 | 97.5 | 103 | 101 | 102 | 97.1 | 107
20 | [I-].[K+] [Potassium iodide] | 103 | 104 | 102 | 108 | 106 | 104 | 106 | 109
21 | Clc1ccc(COC(Cn2ccnc2)c2ccc(Cl)cc2Cl)cc1 (centres undefined) [Econazole nitrate] | 102 | 104 | 106 | 108 | 110 | 105 | 102 | 105
22 | CCN(CC)CCNC(=O)c1c(C)[nH]c(/C=C2\C(=O)Nc3ccc(F)cc32)c1C [Sunitinib Malate] | 106 | 109 | 107 | 115 | 105 | 119 | 114 | 111

Row | SMILES | relative cell viability [1] | relative cell viability [2] | relative cell viability [3] | relative cell viability [4] | relative cell viability [5] | relative cell viability [6] | relative cell viability [7] | relative cell viability [8]
23 | CCCCN(CCCC)CCCOC(=O)c1ccc(N)cc1 [Butacaine] | 103 | 101 | 106 | 106 | 103 | 92.7 | 102 | 104
24 | N=C(N)Nc1ccc(C(=O)Oc2ccc3cc(C(=N)N)ccc3c2)cc1 [Nafamostat mesylate] | 103 | 104 | 108 | 105 | 105 | 110 | 111 | 107
25 | CN[C@H](CC(C)C)C(=O)N[C@H]1C(=O)N[C@@H](CC(N)=O)C(=O)N[C@H]2C(=O)N[C@H]3C(=O)N[C@H](C(=O)N[C@H](C(=O)O)c4cc(O)cc(O)c4-c4cc3ccc4O)[C@H](O)c3ccc(c(Cl)c3)Oc3cc2cc(c3O[C@@H]2O[C@H](CO)[C@@H](O)[C@H](O)[C@H]2O[C@H]2C[C@](C)(N)[C@H](O)[C@H](C)O2)Oc2ccc(cc2Cl)[C@H]1O [Vancomycin HCl] | 105 | 92.7 | 105 | 114 | 106 | 99.4 | 106 | 113
26 | O=C1[C@@H]2[C@H]3CC[C@H](C3)[C@@H]2C(=O)N1C[C@@H]1CCCC[C@H]1CN1CCN(c2nsc3ccccc23)CC1 [Lurasidone HCl] | 96.8 | 101 | 100 | 99.9 | 101 | 104 | 102 | 102
27 | CCN1CC(CCN2CCOCC2)C(c2ccccc2)(c2ccccc2)C1=O (centres undefined) [Doxapram HCl] | 102 | 104 | 100 | 107 | 116 | 103 | 106 | 112
28 | CC[C@H](C)C(=O)O[C@H]1CCC=C2C=C[C@H](C)[C@H](CC[C@@H]3C[C@@H](O)CC(=O)O3)[C@H]21 [Mevastatin] | 112 | 101 | 99.3 | 113 | 101 | 105 | 106 | 119
29 | CN(CCOc1ccc(CC2SC(=O)NC2=O)cc1)c1ccccn1 (centres undefined) [Rosiglitazone] | 104 | 104 | 98.3 | 104 | 99.2 | 105 | 98.4 | 104
30 | Cc1cnc(C(=O)O)c[n+]1[O-] [Acipimox] | 105 | 104 | 109 | 116 | 101 | 104 | 107 | 108
31 | CCc1ccc(CCOc2ccc(CC3SC(=O)NC3=O)cc2)nc1 (centres undefined) [Pioglitazone] | 109 | 110 | 114 | 116 | 104 | 107 | 117 | 120
32 | Cc1nccn1CC1CCc2c(c3ccccc3n2C)C1=O (centres undefined) [Ondansetron] | 99.4 | 103 | 102 | 109 | 102 | 99.7 | 101 | 107
33 | COc1ccc2[nH]c([S+]([O-])Cc3ncc(C)c(OC)c3C)nc2c1 (centres undefined) [Omeprazole] | 101 | 99.7 | 107 | 110 | 104 | 103 | 103 | 105
34 | O=C(Nc1ccc([N+](=O)[O-])cc1Cl)c1cc(Cl)ccc1O [Niclosamide] | 10 | 3.13 | 58.1 | 17.5 | 8.34 | 2.9 | 56.2 | 7.03
35 | CCOc1nc2cccc(C(=O)O)c2n1Cc1ccc(-c2ccccc2-c2nnn[nH]2)cc1 [Candesartan] | 110 | 105 | 110 | 109 | 107 | 109 | 108 | 110
36 | C[C@H](CS)C(=O)N1CCC[C@H]1C(=O)O [Captopril] | 108 | 103 | 105 | 109 | 105 | 97.2 | 106 | 113
37 | O=c1oc2c(O)c(O)cc3c(=O)oc4c(O)c(O)cc1c4c23 [Ellagic acid] | 113 | 104 | 114 | 124 | 101 | 113 | 118 | 119
38 | Cc1nc2n(c(=O)c1CCN1CCC(c3noc4cc(F)ccc34)CC1)CCCC2O (centres undefined) [Paliperidone] | 106 | 107 | 106 | 104 | 104 | 109 | 105 | 118
39 | Clc1ccc(C(c2ccccc2Cl)C(Cl)Cl)cc1 (centres undefined) [Mitotane] | 108 | 105 | 107 | 102 | 104 | 110 | 106 | 121
40 | CCN1CCCC1CNC(=O)c1cc(S(=O)(=O)CC)c(N)cc1OC (centres undefined) [Amisulpride] | 103 | 104 | 111 | 108 | 104 | 107 | 119 | 111
41 | C[C@]12CC[C@H](O)CC1=CC[C@@H]1[C@@H]2CC[C@]2(C)C(c3cccnc3)=CC[C@@H]12 [Abiraterone] | 74.6 | 72.2 | 86.7 | 116 | 61.2 | 67.9 | 78.7 | 112
42 | CN(C)CCC(c1ccc(Cl)cc1)c1ccccn1 (centres undefined) [Chlorpheniramine Maleate] | 87.2 | 101 | 98.4 | 117 | 101 | 114 | 105 | 121
43 | O=P(O)(O)C(O)(Cc1cccnc1)P(=O)(O)O [Risedronic acid] | 94 | 101 | 96.4 | 71.4 | 99 | 108 | 105 | 107
